# High-throughput results from PubChem BioAssay.
# Rows were chosen to be rich in hits. Some 2.4% of all compounds tested hit in one or more screens of this group.
# POLB inh = qHTS Assay for Inhibitors of DNA Polymerase Beta. Potency, µM (doses to about 114 µM), without a hit: at the top dose activity change, negative = inhibition, actives largely listed as inhibitors. P06746. AID 485314, 2010. 1.3% of 340,000 active. Pol beta primer extension/strand displacement, fluorescence kinetic; further: potency means the concentration at half of the fitted maximal effect; on the % scale 0 is the no-effect control and ±100 the full control effect
#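 Reaction started by 50 nM substrate onto compound-treated Pol beta (10 nM, 15 min preincubation, room temperature); plates read at 0 min and 10 min. Normalized concentration-effect data fitted by four-parameter Hill equation.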
# Pol iota inh = qHTS for Inhibitors of Polymerase Iota; DNA polymerase iota (Homo sapiens), Q9UNA4; Pol iota fluorescent replication assay, 10 min; Potency, µM (titrated, usually from 115 µM), for inactives: at the top dose activity, negative = inhibition, usual class: inhibitors; 1% of 390,000 active; further: potency means the concentration at half of the fitted maximal effect
#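 Fluorescent replication assay read twice, at 0 min and 10 min after adding 50 nM (final) substrate. Enzyme (10 nM) and compounds were first incubated 15 min at room temperature; enzyme-free buffer wells were negative controls.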
# Pol eta inh-1 = qHTS for Inhibitors of Polymerase Eta; recombinant Pol eta, fluorescent DNA replication assay; DNA polymerase eta (Homo sapiens), Q9Y253; Potency, µM (series often up to 114 µM), without a hit: top-dose activity change, negative = inhibition, hits mostly inhibitors; 1.2% of 390,000 active; AID 588591, 2011; further: potency means the concentration at half of the fitted maximal effect; on the % scale 0 is the no-effect control and ±100 the full control effect
#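 Fluorescent replication assay: 50 nM final substrate added after a 15 min room-temperature compound preincubation with 10 nM enzyme. Signal taken at 0 min and again at 10 min.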
# PGK inhibitor = qHTS Assay to Find Inhibitors of Phosphoglycerate Kinase | Phosphoglycerate kinase, glycosomal (Trypanosoma brucei brucei), P07378 | PGK/GAPDH coupled, Kinase-Glo luminescence, 60 min | Potency, µM (series often up to 57.5 µM), for inactives: at the top dose activity change, negative = inhibition, usual class: inhibitors | 0.043% of 380,000 active | AID 602233, 2012; further: potency means the concentration at half of the fitted maximal effect; on the % scale 0 is the no-effect control and ±100 the full control effect; nearly all actives have a fitted effect of over 60% in size
# Target sequence (P07378 whole entry, looked up): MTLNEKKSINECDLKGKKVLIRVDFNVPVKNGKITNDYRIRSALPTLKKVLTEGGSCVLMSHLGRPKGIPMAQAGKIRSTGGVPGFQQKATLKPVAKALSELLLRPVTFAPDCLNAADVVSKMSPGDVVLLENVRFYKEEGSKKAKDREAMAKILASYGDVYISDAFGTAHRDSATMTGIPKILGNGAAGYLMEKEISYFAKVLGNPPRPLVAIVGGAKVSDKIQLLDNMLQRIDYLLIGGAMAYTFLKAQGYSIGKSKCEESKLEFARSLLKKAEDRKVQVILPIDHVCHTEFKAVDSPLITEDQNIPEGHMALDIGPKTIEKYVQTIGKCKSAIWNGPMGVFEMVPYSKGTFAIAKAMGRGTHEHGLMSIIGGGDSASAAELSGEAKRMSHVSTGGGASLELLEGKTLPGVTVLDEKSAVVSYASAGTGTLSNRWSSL
#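 Luminescent ATP detection (Kinase-Glo Plus) follows a 60-minute room-temperature incubation, with wells lacking PGK as controls. Buffer: 100 mM TEA (pH 7.6), 5 mM MgCl2, 0.01% Tween-20. Coupling enzyme GAPDH (100 nM final) supplies unstable 1,3-BPG in-well.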
# FEN1 inhibitor = qHTS Assay for the Inhibitors of Human Flap endonuclease 1 (FEN1). AID 588795, 2011. 0.35% of 390,000 active. Potency, µM (series often up to 114 µM), without a hit: at the highest dose activity change, negative = inhibition, actives largely listed as inhibitors. Recombinant FEN1 flap cleavage, fluorescence, 15 min; further: potency means the concentration at half of the fitted maximal effect; on the % scale 0 is the no-effect control and ±100 the full control effect; nearly all actives have a fitted effect of over 65% in size
#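 Enzyme 10 nM, 15 min RT preincubation with compound; start with substrate 50 nM final; reads at 0 and 15 min; qHTS titration, four-parameter Hill fit.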
# Pol kappa inh-1 = qHTS for Inhibitors of Polymerase Kappa. purified Pol kappa, fluorescent DNA synthesis assay, 10 min. Potency, µM (doses to about 107 µM), for inactives: at the top dose activity, negative = inhibition, hits mostly inhibitors. 0.53% of 400,000 active; further: potency means the concentration at half of the fitted maximal effect; on the % scale 0 is the no-effect control and ±100 the full control effect
#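 Pol kappa 10 nM + cpd, 15 min RT; start w/ substrate 50 nM final; fluorescence kinetic read, 0 and 10 min. Neg ctrl: buffer, no enzyme.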
# GALK confirm = Confirmation Assay for Inhibitors of Human Galactokinase (GALK) | purified GALK, Kinase-Glo ATP depletion luminescence | 70% of 150 active | AID 2015, 2009 | Potency, µM (top dose mostly 115 µM), inactives show at the top dose activity, negative = inhibition, most hits filed as inhibitors | shares compounds with Pol eta inh-1
# Redox cycling = Confirmatory Assay for Inhibitors of Human Galactokinase (GALK): Phenol-HRP redox assay counterscreen | shares compounds with Pol eta inh-1 | AID 2035, 2009 | 40% of 150 active | Phenol red-HRP H2O2 redox cycling, absorbance 600 nm | Potency, µM (series often up to 115 µM), for the others: top-dose activity change, negative = H2O2 signal, most hits filed as inhibitors
# HEK293 viability = Secondary Assay for Inhibitors of Human Galactokinase (GALK): HEK-293 Cell Viability Assay; shares compounds with Pol eta inh-1; HEK-293 viability, ATP luminescence (CellTiter-Glo), 24/48 h; Potency, µM (top dose mostly 46.1 µM), for the others: at the top dose activity change, negative = cytotoxicity, hits mostly inhibitors; 10% of 170 active; AID 2547, 2010; further: potency means the concentration at half of the fitted maximal effect; on the % scale 0 is the no-effect control and ±100 the full control effect
# Pol kappa inh-2 = qHTS for Inhibitors of Polymerase Kappa: Confirmatory Assay for Cherry-picked Compounds. shares compounds with Pol eta inh-1. purified Pol-kappa, fluorescent strand-displacement substrate. Potency, µM, usual class: inhibitors. 76% of 920 active; further: potency means the concentration at half of the fitted maximal effect
# Pol eta inh-2 = qHTS for Inhibitors of Polymerase Eta: Confirmatory Assay for Cherry-picked Compounds | 64% of 2,600 active | AID 720502, 2013 | shares compounds with Pol eta inh-1 | Potency, µM, actives largely listed as inhibitors | Pol eta primer extension, TAMRA/BHQ fluorescence, 10 min; further: potency means the concentration at half of the fitted maximal effect
# An asterisk follows results filed as active; i = inactive; ? = inconclusive; . = no result shown; [ ] = remark or other dose. The call rests on the fitted dose curve; in most records, active means well fitted curve in the direction sought with a large enough effect; inconclusive means small, poorly fitted or top-dose-only effect, or another doubt; inactive means no such curve, though single readings can be large; an effect the other way counts as inactive or inconclusive.
SMILES,POLB inh,Pol iota inh,Pol eta inh-1,PGK inhibitor,FEN1 inhibitor,Pol kappa inh-1,Pol kappa inh-2,Pol eta inh-2,others
CC(C)c1nc(Nc2nc3ccccc3o2)nc2c1CCCC2,.,.,.,.,.,.,.,.,HEK293 viability=-28.7%
O=C(c1ccc(COc2ccccc2[N+](=O)[O-])o1)N1CCCCCC1,-0.4%,0.8%,1.5%,2.4%,-5.8%,-19.5%,.,.,
O=C(/C=C/c1ccco1)c1ccc(NC(=O)C23CC4CC(CC(C4)C2)C3)cc1,7.08µM*,?,10µM*,-6.5%,?,?,.,?,
CCCN1CNc2c(c(=O)[nH]c(=S)n2CCc2ccc(OC)cc2OC)C1,.,21.6%,.,.,-5.7%,1.5%,.,.,
CCSc1cc(N2CCOCC2)nc(-c2ccccc2)n1,5.5%,19.6%,-18.3%,2.5%,11.7%,-0.6%,.,.,
Cc1ccc(NC(=O)Cn2c(=O)n(CCc3ccccc3)c(=O)c3c4c(sc32)CCCC4)cc1C,2.5%,12.2%,-16.6%,-0.5%,-0.8%,-14.8%,.,.,
N[C@H](CSSC[C@@H](N)C(=O)O)C(=O)O,.,.,.,.,.,14.2%[60.1 µM],.,.,
O=C(CSc1nccn1Cc1ccccc1)Nc1ccc2c(c1)OCO2,-3.7%,10.5%,-6.6%,12.9%,14.5%,-7.9%[60.1 µM],.,.,
O=C(CN1CCOCC1)NNc1c2ccccc2nc2ccccc12,-6.4%,13.1%,-16.3%,-9.6%,-23.9%,-25.1%,.,.,
CC(=O)c1c(O)cccc1O,.,.,.,.,.,8.0%[60.1 µM],.,.,
C/C(=N\Nc1ccc(Cl)c(C(=O)O)c1)c1ccc(Br)s1,50.1µM*,?,20µM*,-8.6%,-21.9%,?,.,26.9*,
Cc1cc(C)n2c(SCC(O)=C(C#N)c3nc4ccccc4[nH]3)nnc2n1,.,11.2µM*,25.1µM*,2.9%,?,?,.,?,
CC(=O)Cn1nnc2sc3c(c2c1=O)CCC(C(C)(C)C)C3 (stereo unspecified),14.7%,64.6%,-9.8%,-7.1%,-16.4%,-18.2%,.,.,
O=C1C(C2=C(O)c3ccccc3C2=O)=Nc2ccccc21,8.6%,26.6%,31.6µM*,-8.3%,-21.2%,-21.6%,.,.,GALK confirm=23.7µM*;Redox cycling=14.9µM*;HEK293 viability=9.5%
COc1cc(/C=C2\C(=O)ON=C2c2ccccc2)cc(Br)c1O,2.0%,?,44.7µM*,-2.9%,?,2.1%,.,.,GALK confirm=37.5µM*;Redox cycling=-1.9%;HEK293 viability=-17.4%
COc1ccc(Nc2c3c(nc4ccc(NC(=O)/C=C/c5cccc(OC)c5OC)cc24)CCCC3)cc1OC,?,?,-7.5%,13.5%,-5.1%,12.6µM*,3.36*,.,
CCOc1ccc(CNC(=O)c2c(C)nn(-c3ccc(F)cc3)c2-n2cccc2)cc1,-1.2%,7.8%,-22.9%,-9.1%,7.4%,-0.4%,.,.,
Cc1ccc2oc(C(=O)Nc3ccc(S(=O)(=O)Nc4ncccn4)cc3)cc(=O)c2c1,9.7%,41.3%,-21.2%,i,1.1%,14.9%,.,.,
CC(Sc1ccsc1[N+](=O)[O-])C(=O)N1CCN(c2ccccn2)CC1 (stereo unspecified),-0.8%,?,35.5µM*,-0.2%,10.4%,?,.,75.7*,
CC[C@H](C)/C=C(C)/C=C/C1=CC2=CC(=O)[C@]3(C)OC(=O)[C@@H](C(C)=O)[C@@H]3C2=CO1,35.5µM*,22.4µM*,25.1µM*,-0.3%,-18.1%,79.4µM*,.,?,
Cc1noc(C)c1S(=O)(=O)Nc1ccc(C(=O)Nc2ccc(OC(F)(F)F)cc2)cc1,33.5%,11.3%,-16.5%,-2.4%,-4.4%,3.9%,.,.,GALK confirm=33.5µM*;Redox cycling=1.1%;HEK293 viability=?
O=C(O)c1cc([N+](=O)[O-])ccc1-c1ccc([N+](=O)[O-])cc1C(=O)O,.,.,20µM*,-10.6%,.,.,3.77*,60.1*,
O=C(O)c1cc([N+](=O)[O-])ccc1N1CCCCC1,-0.3%,-1.6%,-12.6%,-8.8%,8.8%,-12.7%,.,.,
COc1cc2c(cc1[N+](=O)[O-])-c1ccc([N+](=O)[O-])cc1C2=NNC(N)=S,.,.,10µM*,-4.9%,.,.,67*,.,
CC(C)(C)n1ncc2c(=O)n(Cc3c(Cl)ccc(Cl)c3Cl)cnc21,.,-24.4%,.,.,-4.7%,8.3%,.,.,
COc1ccc(N=C2S/C(=C\c3ccc(OC(C)C(=O)O)c(OC)c3)C(=O)N2CCc2c[nH]c3ccccc23)cc1 (stereo unspecified),35.5µM*,?,31.6µM*,-7.1%,?,?,.,.,GALK confirm=42.1µM*;Redox cycling=-4.8%;HEK293 viability=10.4%
O=c1cc(-c2cccc(F)c2)[nH]c2cc(F)ccc12,.,.,.,.,.,-8.6%,.,.,
O=C(Nc1cccc(C(=O)O)c1)/C(=C\c1ccco1)NC(=O)c1ccc(Br)o1,?,?,17.8µM*,-4.0%,-25.3%,79.4µM*,23.8*,37.9*,
